This is an account of results in PubChem BioAssay (Tox21).

A short description of experiment [1]: qHTS assay to identify small molecule agonists of the estrogen receptor alpha (ER-alpha) signaling pathway in the presence of an antagonist - cell viability counter screen (AID 1259386).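 Note: series mostly up to about 92 µM; cells exposed to compounds for 22 h at 37 °C before the viability read; nearly all actives have a fitted effect of over 30% in size.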 In outline:
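In this counter screen, compound effects on VM7Luc4E2 viability were tested in the presence of the antagonist ICI-182,780 at 10.0nM final. Compounds were dosed at 15 concentrations, exposure lasted 22hr, and the CellTiter-Fluor signal was read.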

Experiment [2] has as its target Progesterone receptor (Homo sapiens) (UniProt P06401). The experiment can be described thus: qHTS assay to identify small molecule agonists of the progesterone receptor (PR) signaling pathway (AID 1346784; calls by dose curve; note: nearly all actives have a fitted effect of over 30% in size). An outline of the steps: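 Seed PR-UAS-bla HEK 293T cells (2% charcoal-stripped FBS), incubate 6 hr at 37C; add compounds in DMSO, 16 hr at 37C; add LiveBLAzer B/G substrate, 2 hr RT; read fluorescence intensity.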
On the technique in general: Quantitative high-throughput screening tests each substance at several concentrations.

Experiment [3] has the same target. The experiment can be described thus: qHTS assay to identify small molecule antagonists of the progesterone receptor (PR) signaling pathway (AID 1346795; active = well fitted inhibition curve with a large enough effect in the signal ratio in the repeat runs, not every such curve was filed as active; the % refers to the signal ratio). In outline:
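Screening used a GripTite HEK293T line with PR-responsive UAS-beta-lactamase. Cells were challenged with compound in the presence of 1 nM R5020 final for 16 hr at 37C; B/G FRET substrate, 2 hr room temperature, fluorescence.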

Experiment [4] in a line: qHTS assay to identify small molecule antagonists of the progesterone receptor (PR) signaling pathway - cell viability counter screen (AID 1346798). Note: nearly all actives have a fitted effect of over 50% in size. Note: potency is the fitted concentration of half-maximal effect. An outline of the steps:
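Measures cytotoxicity in parallel with the PR antagonist reporter read: HEK293T PR-UAS-bla cells get compound and R5020 for 16 hr, and remaining viable cells are quantified by CellTiter-Glo luminescence.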

The nature of experiment [5]: qHTS assay to identify small molecule agonists of the progesterone receptor (PR) signaling pathway - cell viability counter screen (AID 1346799; calls by dose curve; note: nearly all actives have a fitted effect of over 45% in size; note: potency is the fitted concentration of half-maximal effect). An outline of the steps:
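Using the same plates as the PR reporter screen, HEK293T PR-UAS-bla cells received compounds for 16 hr at 37C and were then lysed with CellTiter-Glo; luminescence was read 30 min later at room temperature.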

The nature of experiment [6]: qHTS assay to identify small molecule antagonists of the TGF-beta/Smad signaling pathway - cell viability counter screen (AID 1346824). Note: nearly all actives have a fitted effect of over 50% in size. Note: potency is the fitted concentration of half-maximal effect. In outline:
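SBE-bla HEK 293T cells were plated overnight at 37 C, then given compounds in DMSO plus TGF-beta1 (added as 0.25 ng/mL solution) for 5 hr. After the bla read, CellTiter-Glo was added to the same wells and luminescence read after 30 min at room temperature.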

Experiment [7] is described as follows: qHTS assay to identify small molecule agonists of the TGF-beta/Smad signaling pathway - cell viability counter screen (AID 1346829). Note: nearly all actives have a fitted effect of over 45% in size. Note: potency is the fitted concentration of half-maximal effect. In outline: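 SBE-bla HEK 293T cells plated overnight, compound exposure 5 hr at 37 C. Viability read in the same wells by CellTiter-Glo luminescence after 30 min at room temperature, following the beta-lactamase read.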
Experiment [8] can be described thus: qHTS assay to identify small molecule agonists of the TGF-beta/Smad signaling pathway (AID 1346859; active = well fitted activation curve with a large enough effect in the signal ratio in the repeat runs, not every such curve was filed as active; the % refers to the signal ratio; note: series mostly up to about 77 µM). In outline: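 Beta-lactamase reporter activity downstream of Smad binding elements was measured in stably transfected HEK 293T cells; compounds were incubated for 5 hr, substrate for 2 hr at room temperature.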
Experiment [9] is described as follows: Human pregnane X receptor (PXR) small molecule agonists, qHTS cell viability counter screen (AID 1346977). Note: nearly all actives have a fitted effect of over 50% in size. In outline: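 After a 5hr pre-incubation, PXR-Luc HepG2 cells received compounds plus positive control in DMSO and were kept 24hr at 37C. Cell viability was quantified by fluorescence from CellTiter-Fluor added for the final hour.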
Experiment [10] in a line: Caspase-3/7 induction in HepG2 cells by small molecules, qHTS assay (AID 1346978). Note: nearly all actives have a fitted effect of over 15% in size. In outline: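 Wild-type HepG2 cells (2,000/well) were settled 5 h at 37 C, 5% CO2, then exposed to compounds in DMSO for 17 h. Caspase-3/7 activity was read by luminescence 30 min after adding Caspase-Glo 3/7 reagent at room temperature.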
The nature of experiment [11]: Caspase-3/7 induction in CHO-K1 cells by small molecules, qHTS cell viability counter screen (AID 1346979). Note: nearly all actives have a fitted effect of over 35% in size. Note: potency is the fitted concentration of half-maximal effect. An outline of the steps:
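Multiplexed with Caspase-Glo 3/7 in CHO-K1 cells, this counter screen added CellTiter-Fluor after 16hr of compound exposure and recorded fluorescence 1hr later.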

Experiment [12] in a line: Caspase-3/7 induction in CHO-K1 cells by small molecules, qHTS assay (AID 1346980). Note: nearly all actives have a fitted effect of over 15% in size. In outline: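 Wild-type cells were seeded at 1,500 per well and settled 5 hr at 37 C, 5% CO2, then exposed to DMSO-dissolved compounds for 17 hr. Caspase-Glo 3/7 reagent was added, and luminescence was read after 30min at room temperature.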
Experiment [13] deals with Nuclear receptor subfamily 1 group I member 2 (Homo sapiens) (UniProt O75469). Kind of experiment: Human pregnane X receptor (PXR) small molecule agonists, qHTS assay (AID 1346982). Note: nearly all actives have a fitted effect of over 35% in size. Note: potency is the fitted concentration of half-maximal effect. In outline:
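Reporter HepG2 cells expressing PXR-Luc are cultured in charcoal-stripped FBS (5%), treated with compounds for 24 hr at 37 C, and assayed by ONE-Glo luminescence after 30 min at room temperature.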

Experiment [14] deals with Thyrotropin-releasing hormone receptor (Homo sapiens) (UniProt P34981). Kind of experiment: qHTS assay to identify small molecule antagonists of the thyrotropin-releasing hormone receptor (TRHR) signaling pathway (AID 1346877; active = well fitted inhibition curve with a large enough effect in the repeat runs, not every such curve was filed as active; note: series mostly up to about 51 µM). An outline of the steps: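 Kinetic fluorescence (3 min, 1 s resolution) following stimulation with TRH at 1 nM final; HEK293 cells bearing human TRHR; 5 min compound preincubation at RT; concentration-response over 15 points, triplicates.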
Sequence of Thyrotropin-releasing hormone receptor (Homo sapiens) (P34981 whole entry, looked up): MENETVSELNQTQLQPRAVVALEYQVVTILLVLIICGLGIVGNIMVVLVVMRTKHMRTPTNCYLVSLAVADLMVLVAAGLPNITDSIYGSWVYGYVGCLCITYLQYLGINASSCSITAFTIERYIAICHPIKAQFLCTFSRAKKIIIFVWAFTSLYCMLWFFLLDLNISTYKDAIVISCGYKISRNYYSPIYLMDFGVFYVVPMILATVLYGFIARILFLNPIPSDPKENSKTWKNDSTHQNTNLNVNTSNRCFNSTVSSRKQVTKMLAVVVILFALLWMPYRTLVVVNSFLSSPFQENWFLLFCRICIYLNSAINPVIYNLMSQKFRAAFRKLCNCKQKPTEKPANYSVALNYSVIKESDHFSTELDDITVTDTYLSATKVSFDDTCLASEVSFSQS

For experiment [15] the target is unchanged. The experiment can be described thus: qHTS assay to identify small molecule agonists of the thyrotropin-releasing hormone receptor (TRHR) signaling pathway (AID 1346891; calls by dose curve;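 note: HEK293 cells expressing TRHR with calcium dye readout; series mostly up to about 58 µM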). In outline:
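Overnight-plated (18 h, 37 °C, 5% CO2) TRHR-Hek293 cells; 2 h calcium dye at 37 °C; compound in DMSO; 3-min kinetic fluorescence read.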

Experiment [16] in a line: Caspase-3/7 induction in HepG2 cells by small molecules, qHTS cell viability counter screen (AID 1346981). Note: series mostly up to about 92 µM; nearly all actives have a fitted effect of over 30% in size. An outline of the steps:
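In this quantitative HTS counter screen, compounds delivered in DMSO were left on unmodified HepG2 cells for 16 hr at 37 C. Viability was then determined fluorometrically with CellTiter-Fluor, in parallel with caspase-3/7 induction in the same wells.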

Experiment [17] concerns the target Nuclear receptor subfamily 1 group I member 2 (Rattus norvegicus) (UniProt Q9R1A7). Kind of experiment: Rat pregnane X receptor (rPXR) activation by small molecules, qHTS assay (AID 1346983). Note: nearly all actives have a fitted effect of over 20% in size. To be noted: rPXR luciferase reporter cells, One-Glo luminescence, 24 h; max activation: active compounds read high. An outline of the steps:
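Cell-based rPXR luciferase reporter assay, 2,000 cells per well, rested 5hr at 37 C before compound addition in DMSO, then 24 hr at 37 C. One-Glo reagent was added and luminescence read after 30 min at room temperature.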

Experiment [18] deals with Nuclear receptor subfamily 1 group I member 2 (Homo sapiens) (UniProt O75469). The experiment can be described thus: CYP3A4 induction through human pregnane X receptor (PXR) by small molecules, qHTS assay (AID 1346984). Note: nearly all actives have a fitted effect of over 40% in size. In outline:
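Induction measured in HepG2-based DPX-2 cells co-expressing human PXR and a CYP3A4 promoter-driven luciferase. After a 24-hour compound exposure, cells received CYP3A4 luciferin substrate at 3uM final for 3 hours, and light output was then recorded.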

Experiment [19] has the same target. Kind of experiment: Human pregnane X receptor (PXR) activation by small molecules, qHTS assay (AID 1346985). Note: nearly all actives have a fitted effect of over 40% in size. In outline: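 DPX-2 cells (HepG2 co-transfected with a PXR response element and a CYP3A4-promoter luciferase construct) were seeded at 2,000 per well, rested 5 hr at 37C, then exposed to DMSO-dissolved compounds for 24 hr. Activation was read as luciferase luminescence.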

Unmarked numbers belong to inactive results. Records with an inconclusive call do not appear. Calls of active or inactive are those of the source. Unless noted, calls come from the whole dose curve; as a rule, active = well fitted curve in the direction sought with a large enough effect in the repeat runs; inconclusive = weak or mixed curves; inactive = no such curve, though single readings can be large; an effect the other way counts as inactive or inconclusive.
% is set by controls: 0 for no effect and ±100 for the full control effect.

Sequence of Progesterone receptor (Homo sapiens) (P06401 whole entry, looked up): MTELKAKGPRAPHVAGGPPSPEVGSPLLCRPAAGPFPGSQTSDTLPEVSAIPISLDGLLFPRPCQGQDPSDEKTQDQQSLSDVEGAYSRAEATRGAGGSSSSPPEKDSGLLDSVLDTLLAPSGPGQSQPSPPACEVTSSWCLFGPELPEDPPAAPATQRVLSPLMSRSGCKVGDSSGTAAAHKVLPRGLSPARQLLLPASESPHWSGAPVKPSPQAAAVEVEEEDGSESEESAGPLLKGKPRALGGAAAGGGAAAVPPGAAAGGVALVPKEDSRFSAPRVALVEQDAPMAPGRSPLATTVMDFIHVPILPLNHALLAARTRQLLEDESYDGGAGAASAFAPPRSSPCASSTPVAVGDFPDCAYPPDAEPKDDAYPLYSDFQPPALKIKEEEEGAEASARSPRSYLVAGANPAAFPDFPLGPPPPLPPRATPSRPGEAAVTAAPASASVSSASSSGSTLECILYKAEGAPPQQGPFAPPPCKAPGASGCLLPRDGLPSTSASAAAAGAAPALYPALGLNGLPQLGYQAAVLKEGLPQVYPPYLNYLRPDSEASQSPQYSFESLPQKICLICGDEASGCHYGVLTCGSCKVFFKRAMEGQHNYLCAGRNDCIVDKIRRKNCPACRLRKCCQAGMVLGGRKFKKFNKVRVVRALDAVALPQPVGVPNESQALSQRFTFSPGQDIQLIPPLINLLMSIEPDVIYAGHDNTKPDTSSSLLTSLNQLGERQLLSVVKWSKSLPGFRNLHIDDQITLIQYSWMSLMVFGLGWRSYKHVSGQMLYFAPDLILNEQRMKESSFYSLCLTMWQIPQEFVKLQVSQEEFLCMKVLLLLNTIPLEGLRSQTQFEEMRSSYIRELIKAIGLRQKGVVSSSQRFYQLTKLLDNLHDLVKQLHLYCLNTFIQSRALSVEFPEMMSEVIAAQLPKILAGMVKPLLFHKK
Sequence of Nuclear receptor subfamily 1 group I member 2 (Homo sapiens) (O75469 whole entry, looked up): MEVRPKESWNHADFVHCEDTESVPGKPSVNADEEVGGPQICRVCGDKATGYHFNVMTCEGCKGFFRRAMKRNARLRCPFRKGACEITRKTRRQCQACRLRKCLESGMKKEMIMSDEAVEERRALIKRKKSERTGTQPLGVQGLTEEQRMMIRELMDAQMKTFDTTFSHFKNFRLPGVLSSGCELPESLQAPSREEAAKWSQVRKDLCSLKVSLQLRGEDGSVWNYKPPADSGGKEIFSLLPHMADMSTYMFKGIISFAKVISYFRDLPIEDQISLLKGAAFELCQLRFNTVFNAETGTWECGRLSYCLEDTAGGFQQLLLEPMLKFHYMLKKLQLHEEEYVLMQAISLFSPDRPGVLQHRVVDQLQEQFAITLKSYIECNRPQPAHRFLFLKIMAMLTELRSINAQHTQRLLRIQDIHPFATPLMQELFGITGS
Sequence of Nuclear receptor subfamily 1 group I member 2 (Rattus norvegicus) (Q9R1A7 whole entry, looked up): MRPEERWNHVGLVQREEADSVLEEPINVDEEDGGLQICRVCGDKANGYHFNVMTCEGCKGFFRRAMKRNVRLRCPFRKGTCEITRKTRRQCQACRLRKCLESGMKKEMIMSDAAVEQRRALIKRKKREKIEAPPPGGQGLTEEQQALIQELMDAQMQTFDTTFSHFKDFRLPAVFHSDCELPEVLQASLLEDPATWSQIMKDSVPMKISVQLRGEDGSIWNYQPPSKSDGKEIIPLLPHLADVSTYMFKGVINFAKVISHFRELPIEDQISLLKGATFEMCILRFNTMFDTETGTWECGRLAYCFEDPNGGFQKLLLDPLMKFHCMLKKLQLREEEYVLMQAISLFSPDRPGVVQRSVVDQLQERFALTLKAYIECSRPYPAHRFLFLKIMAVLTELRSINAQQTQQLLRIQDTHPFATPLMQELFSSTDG

In the case of `CCC(=O)C1CC(C(C)C)CC=C1C` (configuration not stated), the Potency entry in experiment [1], in experiment [2], in experiment [3], in experiment [4], in experiment [5] and in [6] was “inactive” in each case. Moreover, the Potency entry in experiment [7], in experiment [8], in experiment [9], in [10], in experiment [11] and in experiment [12] was “inactive” in each case. The Potency in [13] was 30.6 µM (active).

As to `Cc1cc(O)c(C)c(C)c1O`, the Potency result in experiment [1], in [2], in [3], in [4], in experiment [6] and in experiment [8] was “inactive” in each case. Also, the Potency result in [15], in [9], in [10], in experiment [11], in [12] and in [16] was “inactive” each time. In addition, the Potency result in [13] was “inactive”. Further, the compound was classed as inactive in experiment [14].

Regarding `O=c1cc(-c2ccccc2)oc2ccc3ccccc3c12`, the Potency entry in experiment [1], in [2], in experiment [3], in experiment [15], in [9] and in [10] was “inactive” throughout. For the same compound, the Potency was 21.7 µM (active) in experiment [4]; 19.3 µM (active) in [5]; 13.8 µM (active) in [6]; 13.8 µM (active) in [7]; 54.5 µM (active) in experiment [11]; 2.43 µM (active) in experiment [13]. Further, the outcome in experiment [14] was inactive.

As to `C=C1c2cccc(O)c2C(O)=C2C(=O)[C@]3(O)C(O)=C(C(N)=O)C(=O)[C@@H](N(C)C)[C@@H]3[C@@H](O)[C@H]12`, the Potency result in experiment [1], in [2], in experiment [3], in experiment [4], in experiment [5] and in experiment [7] was “inactive” each time. For the same compound, the Potency result in experiment [8], in [15], in [10], in experiment [11], in experiment [12] and in experiment [16] was “inactive” in each case. The Potency entry in [13], in experiment [18] and in [19] was “inactive” in each case. Besides, the outcome in experiment [14] was inactive. Moreover, the max activation in [17] is -2.64%.

Regarding `FC(F)(F)c1ccccc1Cl`, the Potency result in experiment [1], in experiment [2], in experiment [3], in experiment [4], in experiment [5] and in experiment [6] was “inactive” each time. The Potency entry in experiment [7], in [8], in experiment [15], in experiment [9], in experiment [10] and in [11] was “inactive” each time. Moreover, the Potency entry in experiment [16] and in experiment [13] was “inactive” throughout. Moreover, the result in experiment [14] was inactive.
